Assay [1] can be described thus: qHTS assay for small molecule agonists of retinoid X receptor alpha signaling (AID 588544).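 As to activation: 0% = DMSO basal wells and 100% = reference agonist.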 The conditions noted are these: HEK293T RXRa-UAS-bla, beta-lactamase reporter, 18 h; 530 nm emission. Background: qHTS replaces the single test concentration by a dilution series.
Assay [2] deals with Retinoic acid receptor RXR-alpha (Homo sapiens) (UniProt P19793). Described as above. The note with it: HEK293T RXRa-UAS-bla, beta-lactamase reporter, 18 h; series mostly up to 76.7 µM.
The target in assay [3] is Thyroid hormone receptor beta (Homo sapiens) (UniProt P10828). Description: qHTS assay for small molecule agonists of thyroid hormone receptor beta signaling (AID 588545).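 Also: 0% = DMSO only and 100% = 10 nM T3.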 The conditions noted are these: TR-UAS-bla GripTite HEK 293, beta-lactamase ratio, agonist mode, 18 h, percent of T3 response, DMSO as zero; series mostly up to 76.7 µM. The method, boiled down:
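TR-UAS-bla-GripTite HEK 293 cells in medium with 2% charcoal/dextran FBS, 0.1 mM NEAA and 1 mM sodium pyruvate were treated with titrated compounds for 18 hrs at 37 C. Beta-lactamase reporter was read with CCF4 dye (ex 405, em 460/530 nm); EC50 from Hill fits.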

Assay [4] in a line: qHTS assay for small molecule antagonists of retinoid X receptor alpha signaling (AID 588546; active = well fitted inhibition curve with a large enough effect in the signal ratio, with a control signal flat, not every such curve was filed as active; the % refers to the signal ratio;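 also: cells stimulated with 9-cis-retinoic acid as agonist; % is scaled to controls: 0 for no effect and ±100 for the full control effect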). The conditions noted are these: HEK293T RXRa-UAS-bla, beta-lactamase ratio, antagonist mode; measured here: W530 green channel, cytotoxicity proxy. The method, boiled down: (§1)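 Beta-lactamase reporter inhibition, read as CCF4 fluorescence ratio (ex 405, em 460/530 nm) after 2 h at RT. HEK293T UAS-bla cells, 2500/well, were stimulated with 9-cis-RA at 500 or 100 nM final alongside test compound for 18 h at 37 C.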

The target in assay [5] is Retinoic acid receptor RXR-alpha (Homo sapiens) (UniProt P19793). The assay is described as above. The conditions noted are these: HEK293T RXRa-UAS-bla, beta-lactamase ratio, antagonist mode. The method, boiled down: as §1
For assay [6], the target named is Voltage-gated inwardly rectifying potassium channel KCNH2 (Homo sapiens) (UniProt Q12809). The assay can be described thus: qHTS Assay for Small Molecule Inhibitors of the Human hERG Channel Activity (AID 588834; active = well fitted curve in the direction sought with a large enough effect; an effect the other way counts as inactive or inconclusive;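 also: top concentration of the series differs between compounds; % is scaled to controls: 0 for no effect and ±100 for the full control effect; lower thallium flux fluorescence means stronger hERG block; nearly all actives have a fitted effect of over 50% in size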). The conditions noted are these: U2OS BacMam hERG, FluxOR thallium flux fluorescence; series mostly up to 92.2 µM. The method, boiled down: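 Concentration-response qHTS measuring drop in thallium-sensitive dye signal. U2OS cells carrying BacMam hERG; compound exposure ~10 min, then stimulation buffer and 2 min read at 1 sec intervals.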

Assay [7] is described as follows: qHTS assay for small molecule agonists of the antioxidant response element (ARE) signaling pathway (AID 651741; active = well fitted activation curve with a large enough effect in the signal ratio; the % refers to the signal ratio; also: % of control where 0% means no effect). The note with it: HepG2 ARE-bla reporter, beta-lactamase FRET ratio, 16 h; series mostly up to 96 µM. The method, boiled down:
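Compounds in DMSO are pinned onto HepG2 ARE-bla cells (2,000/well) that were preincubated 5 h; plates stay 16 h at 37 C, then beta-lactamase activity is detected with LiveBLAzer B/G substrate by fluorescence.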

Assay [8] can be described thus: qHTS assay for small molecule activators of the p53 signaling pathway (AID 651743; active = well fitted activation curve with a large enough effect in the signal ratio, not every such curve was filed as active; the % refers to the signal ratio; also: % of control where 0% means no effect). The note with it: HCT-116 p53RE-bla, beta-lactamase FRET ratio, 16 h; stronger effect = higher value. The method, boiled down:
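Cell-based beta-lactamase reporter (p53 response elements, HCT-116 background). After a 5-hour preincubation, cells received compound for 16 hours at 37 C; substrate development ran 2 hours at room temperature.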

Assay [9] in a line: qHTS assay for small molecule activators of the nuclear factor-kappa B (NF-kB) signaling pathway (AID 651749; active = well fitted activation curve with a large enough effect in the signal ratio; the % refers to the signal ratio; also: % of control where 0% means no effect). The note with it: NF-kB-bla ME-180 cells, beta-lactamase FRET ratio, 16 h; stronger effect = higher value. In a few lines: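 Screening used 2,000 ME-180 reporter cells per well exposed to pinned compound (23 nL) or DMSO; after 16 hr at 37C, beta-lactamase expression under NF-kB control was assessed through FRET.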

Assay [10] can be described thus: qHTS assay for small molecule disruptors of the mitochondrial membrane potential - 1 hr assay (AID 651754). Also: % is scaled to controls: 0 for no effect and ±100 for the full control effect; nearly all actives have a fitted effect of over 35% in size. The note with it: series mostly up to 92.2 µM. In a few lines: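 HepG2, 2,000 cells/well, overnight attachment; cpd or DMSO 1 hr, 37C/5% CO2; Mito-MPS dye 30 min, 37C; fluorescence monomer (490/535) and aggregate (540/590).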
A short description of assay [11]: qHTS assay for small molecule disruptors of the mitochondrial membrane potential - 5 hr assay (AID 651755). Also: % is scaled to controls: 0 for no effect and ±100 for the full control effect; nearly all actives have a fitted effect of over 40% in size. The conditions noted are these: JC-1-type ratio dye; series mostly up to 92.2 µM. In a few lines:
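HepG2 cells, attached overnight at 37C, were exposed to compound or DMSO for 5 hr at 37C, 5% CO2. Mito-MPS dye was then added for 30 min, and fluorescence read at 490/535 nm (monomers) and 540/590 nm (aggregates).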

For assay [12], the target named is Tumor necrosis factor (Homo sapiens) (UniProt P01375). Description: qHTS assay to identify small molecules that stimulate Tumor Necrosis Factor-alpha (TNF-alpha) secretion (AID 651757; active = well fitted curve in the direction sought with a large enough effect in the signal ratio; the % refers to the signal ratio; also: 0% is about no effect). The conditions noted are these: Human cells, HTRF 665/615 ratio; series mostly up to 92.2 µM. In a few lines:
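Read-out is HTRF, a TR-FRET sandwich of cryptate- and XL665-labeled anti-TNF-alpha antibodies detecting cytokine secreted by THP-1 cells. Cells had been incubated with test compounds at 37 C for 17 hrs beforehand.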

Assay [13] can be described thus: qHTS assay for environmental chemicals that activate the Aryl hydrocarbon Receptor (AhR) signaling pathway (AID 651777; active = well fitted curve in the direction sought with a large enough effect; an effect the other way counts as inactive or inconclusive; also: % of control where 0% means no effect; nearly all actives have a fitted effect of over 15% in size). The conditions noted are these: 1A2-DRE human hepatoma cells, luciferase, 24 h; activation: stronger effect = higher value. In a few lines: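 AhR activation is scored as a rise in luciferase from a stable DRE–CYP1A2 promoter construct in human hepatoma cells. Treatment lasts 24 hr at 37 C; detection uses One-Glo after 30 min at room temperature.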

In assay [14] the target is Peroxisome proliferator-activated receptor alpha (Homo sapiens) (UniProt Q07869). Description: qHTS assay for small molecule agonists of the peroxisome proliferator-activated receptor alpha (PPARalpha) signaling pathway (AID 651778; active = well fitted curve in the direction sought with a large enough effect; an effect the other way counts as inactive or inconclusive; also: % of control where 0% means no effect). The conditions noted are these: PathHunter PPARalpha complementation, chemiluminescence, 6 h; stronger effect = higher value. In a few lines:
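Cells plated at 2,000/well and held overnight at 37 C, 5% CO2, then compound added by pin tool for 6 hr; after PathHunter detection reagent and 60 min at room temperature, chemiluminescence from enzyme complementation was read.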

Assay [15] addresses Nuclear receptor ROR-gamma (Homo sapiens) (UniProt P51449). Description: qHTS assay for small molecule antagonists of the retinoid-related orphan receptor gamma (ROR-gamma) signaling pathway (AID 651802; active = well fitted curve in the direction sought with a large enough effect; an effect the other way counts as inactive or inconclusive;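 also: luciferase reporter luminescence driven by ROR response element; % is scaled to controls: 0 for no effect and ±100 for the full control effect; nearly all actives have a fitted effect of over 60% in size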). The note with it: ROR-gamma antagonist cell reporter assay; series mostly up to 92.2 µM. The method, boiled down:
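CHO, TET-inducible ROR + RORE-LUC reporter, 1536-well qHTS. Compound pinned, doxycycline added, 16hr 37C/5% CO2. ONE-Glo, 30 min RT, luminescence; signal drop scored as antagonism.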

Assay [16] in a line: qHTS assay for small molecule agonists of the antioxidant response element (ARE) signaling pathway measured by Nrf2-dependant transcriptional activity (AID 720636; active = well fitted curve in the direction sought with a large enough effect in the repeat runs; an effect the other way counts as inactive or inconclusive;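 also: HepG2 cells with an ARE-driven luciferase reporter; % of control where 0% means no effect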). The note with it: ARE-luc HepG2, Nrf2 luciferase reporter, 16 h; series mostly up to 92.4 µM. In a few lines:
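First, ARE-luc HepG2 cells attached for 6 hr at 37 C in 1% dialyzed FBS medium. Next, compound or DMSO was added and incubated 16 hr. Finally, ONE-Glo reagent was added and luminescence measured after 30 min.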

Assay [17] can be described thus: qHTS assay for small molecule agonists of the antioxidant response element (ARE) signaling pathway measured by Nrf2-dependant transcriptional activity - cell viability counter screen (AID 720653; active = well fitted curve in the direction sought with a large enough effect in the repeat runs; an effect the other way counts as inactive or inconclusive; also: % is scaled to controls: 0 for no effect and ±100 for the full control effect). The conditions noted are these: ARE-bla HepG2 viability, CellTiter-Glo ATP luminescence, 16 h; stronger effect = lower value. In a few lines:
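ARE-bla HepG2 cells (2,000/well) rested 5 hrs at 37C/5% CO2, then exposed to compounds in DMSO for 16 hrs. Viability was read in the same wells as intracellular ATP by luminescence, 30 min at room temperature after reagent addition.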

A short description of assay [18]: qHTS assay for small molecule antagonists of the retinoid-related orphan receptor gamma (ROR-gamma) signaling pathway - cell viability counter screen (AID 720652; active = well fitted curve in the direction sought with a large enough effect in the repeat runs; an effect the other way counts as inactive or inconclusive;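 also: compound exposure lasted 16 hr before ATP read; % is scaled to controls: 0 for no effect and ±100 for the full control effect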). The conditions noted are these: RORgamma reporter cell line viability counter screen; series mostly up to 92.2 µM. In a few lines:
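Luminescence from CellTiter-Glo after 30 min at room temperature reported cellular ATP as the cytotoxicity measure. Cells were the CHO reporter line with doxycycline-induced ROR-gamma expression, exposed to compound for 16 hr at 37 C.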

The target in assay [19] is Thyroid hormone receptor beta (Homo sapiens) (UniProt P10828). The assay can be described thus: qHTS assay for small molecule antagonists of thyroid hormone receptor beta signaling (AID 588547; active = well fitted inhibition curve with a large enough effect in the signal ratio, with a control signal flat, not every such curve was filed as active; the % refers to the signal ratio;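 also: cells stimulated with 0.4 nM T3 agonist during compound exposure; % is scaled to controls: 0 for no effect and ±100 for the full control effect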). The note with it: TR-UAS-bla HEK293, beta-lactamase ratio, antagonist mode, 18 h. In a few lines:
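TR-UAS-bla GripTite HEK293 cells in 2% charcoal/dextran FBS medium were preincubated 4 h at 37 C, given compound (0.59 nM to 92 uM) plus 0.4 nM T3 (final) for 18 h, then CCF4 for 2 h at RT; Hill fit gave IC50.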

The nature of assay [20]: qHTS assay to identify small molecules that stimulate interleukin-8 (IL-8) secretion (AID 651758; active = well fitted activation curve with a large enough effect in the signal ratio; the % refers to the signal ratio; also: 0% is about no effect). The note with it: HTRF ratio (665/615); series mostly up to 92.2 µM. In a few lines: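 THP-1, 2000 cells/well; cpd 16 h, 37 C; add cryptate + XL665 anti-IL-8 Abs; RT 1-3 h; TR-FRET read.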

Records with an inconclusive call do not appear. Activity calls are given as the source filed them. Unless noted, calls follow the shape of the full dose curve.

Peroxisome proliferator-activated receptor alpha (Homo sapiens), sequence (Q07869 whole entry, looked up): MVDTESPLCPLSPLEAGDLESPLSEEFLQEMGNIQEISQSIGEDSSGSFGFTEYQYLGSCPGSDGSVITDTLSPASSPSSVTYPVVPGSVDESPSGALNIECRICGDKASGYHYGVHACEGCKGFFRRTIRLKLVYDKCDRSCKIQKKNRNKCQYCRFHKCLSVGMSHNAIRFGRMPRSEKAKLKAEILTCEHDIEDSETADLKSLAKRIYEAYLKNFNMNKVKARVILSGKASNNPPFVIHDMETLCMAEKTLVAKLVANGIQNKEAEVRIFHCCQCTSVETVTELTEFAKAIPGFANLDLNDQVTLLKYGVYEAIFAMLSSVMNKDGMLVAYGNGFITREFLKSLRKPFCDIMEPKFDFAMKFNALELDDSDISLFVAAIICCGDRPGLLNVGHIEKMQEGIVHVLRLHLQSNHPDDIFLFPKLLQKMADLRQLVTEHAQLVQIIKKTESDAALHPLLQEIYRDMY
Thyroid hormone receptor beta (Homo sapiens), sequence (P10828 whole entry, looked up): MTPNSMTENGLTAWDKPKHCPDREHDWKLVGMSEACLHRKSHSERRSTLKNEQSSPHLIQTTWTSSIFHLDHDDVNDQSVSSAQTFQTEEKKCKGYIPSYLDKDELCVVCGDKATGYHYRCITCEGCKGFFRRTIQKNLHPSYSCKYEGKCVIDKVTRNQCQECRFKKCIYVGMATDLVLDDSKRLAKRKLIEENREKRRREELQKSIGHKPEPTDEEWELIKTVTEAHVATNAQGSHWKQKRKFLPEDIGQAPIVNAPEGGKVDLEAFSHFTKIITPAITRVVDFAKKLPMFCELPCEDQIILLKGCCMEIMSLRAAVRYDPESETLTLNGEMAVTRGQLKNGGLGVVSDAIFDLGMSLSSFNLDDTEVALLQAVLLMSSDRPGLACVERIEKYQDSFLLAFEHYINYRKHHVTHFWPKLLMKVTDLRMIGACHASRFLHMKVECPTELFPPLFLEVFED
Voltage-gated inwardly rectifying potassium channel KCNH2 (Homo sapiens), sequence (Q12809 whole entry, looked up): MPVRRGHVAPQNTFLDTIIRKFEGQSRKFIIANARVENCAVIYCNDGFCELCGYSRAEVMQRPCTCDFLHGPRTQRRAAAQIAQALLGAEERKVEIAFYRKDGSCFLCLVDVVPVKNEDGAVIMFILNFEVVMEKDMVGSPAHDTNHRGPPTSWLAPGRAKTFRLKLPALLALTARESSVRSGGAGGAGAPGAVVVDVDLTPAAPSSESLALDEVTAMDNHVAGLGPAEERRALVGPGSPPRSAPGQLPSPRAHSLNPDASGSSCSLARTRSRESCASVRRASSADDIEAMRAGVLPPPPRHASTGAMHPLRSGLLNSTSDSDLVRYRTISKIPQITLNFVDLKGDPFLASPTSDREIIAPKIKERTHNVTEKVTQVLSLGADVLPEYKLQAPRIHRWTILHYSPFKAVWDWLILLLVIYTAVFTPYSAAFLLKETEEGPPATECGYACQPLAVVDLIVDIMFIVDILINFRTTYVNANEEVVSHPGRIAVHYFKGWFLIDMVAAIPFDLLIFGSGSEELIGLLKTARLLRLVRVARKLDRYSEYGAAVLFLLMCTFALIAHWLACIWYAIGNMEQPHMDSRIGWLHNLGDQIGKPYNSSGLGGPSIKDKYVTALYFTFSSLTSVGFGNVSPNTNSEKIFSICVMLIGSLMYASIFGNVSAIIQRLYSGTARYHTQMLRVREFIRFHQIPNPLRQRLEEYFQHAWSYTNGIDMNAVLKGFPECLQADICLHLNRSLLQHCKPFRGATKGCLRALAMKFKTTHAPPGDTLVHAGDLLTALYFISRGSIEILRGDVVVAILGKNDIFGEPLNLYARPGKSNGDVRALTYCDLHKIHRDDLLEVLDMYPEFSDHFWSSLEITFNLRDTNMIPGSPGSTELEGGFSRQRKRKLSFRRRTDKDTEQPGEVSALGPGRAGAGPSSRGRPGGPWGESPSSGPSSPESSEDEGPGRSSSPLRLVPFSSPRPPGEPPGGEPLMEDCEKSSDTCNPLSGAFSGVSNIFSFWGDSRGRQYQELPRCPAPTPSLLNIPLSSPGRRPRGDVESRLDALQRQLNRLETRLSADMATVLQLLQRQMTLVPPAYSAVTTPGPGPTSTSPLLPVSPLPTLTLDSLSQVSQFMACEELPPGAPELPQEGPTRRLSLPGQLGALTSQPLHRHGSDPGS
Nuclear receptor ROR-gamma (Homo sapiens), sequence (P51449 whole entry, looked up): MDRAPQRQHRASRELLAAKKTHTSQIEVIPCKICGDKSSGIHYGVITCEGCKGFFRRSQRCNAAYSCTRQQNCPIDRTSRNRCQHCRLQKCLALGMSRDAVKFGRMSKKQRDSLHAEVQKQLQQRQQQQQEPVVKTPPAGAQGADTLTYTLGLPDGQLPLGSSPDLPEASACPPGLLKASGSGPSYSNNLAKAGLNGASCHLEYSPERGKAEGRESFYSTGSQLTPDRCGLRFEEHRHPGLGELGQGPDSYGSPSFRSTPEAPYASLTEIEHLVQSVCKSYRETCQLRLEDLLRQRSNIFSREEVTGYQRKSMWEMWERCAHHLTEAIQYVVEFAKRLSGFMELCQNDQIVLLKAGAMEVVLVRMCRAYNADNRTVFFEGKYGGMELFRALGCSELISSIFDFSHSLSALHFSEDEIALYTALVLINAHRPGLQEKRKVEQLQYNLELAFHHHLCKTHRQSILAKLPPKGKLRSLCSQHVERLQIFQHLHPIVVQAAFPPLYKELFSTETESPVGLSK
Retinoic acid receptor RXR-alpha (Homo sapiens), sequence (P19793 whole entry, looked up): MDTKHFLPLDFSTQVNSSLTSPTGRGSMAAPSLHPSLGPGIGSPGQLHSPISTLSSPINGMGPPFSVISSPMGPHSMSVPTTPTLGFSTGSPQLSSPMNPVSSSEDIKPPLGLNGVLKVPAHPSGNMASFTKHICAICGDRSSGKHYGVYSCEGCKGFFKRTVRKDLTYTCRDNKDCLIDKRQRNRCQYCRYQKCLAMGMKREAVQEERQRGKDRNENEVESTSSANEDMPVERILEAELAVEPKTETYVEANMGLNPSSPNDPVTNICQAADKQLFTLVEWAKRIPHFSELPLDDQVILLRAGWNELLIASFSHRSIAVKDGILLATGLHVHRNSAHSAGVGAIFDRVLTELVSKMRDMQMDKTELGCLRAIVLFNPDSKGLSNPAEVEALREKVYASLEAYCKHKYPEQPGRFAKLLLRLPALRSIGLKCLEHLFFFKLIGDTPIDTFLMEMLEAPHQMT
Tumor necrosis factor (Homo sapiens), sequence (P01375 whole entry, looked up): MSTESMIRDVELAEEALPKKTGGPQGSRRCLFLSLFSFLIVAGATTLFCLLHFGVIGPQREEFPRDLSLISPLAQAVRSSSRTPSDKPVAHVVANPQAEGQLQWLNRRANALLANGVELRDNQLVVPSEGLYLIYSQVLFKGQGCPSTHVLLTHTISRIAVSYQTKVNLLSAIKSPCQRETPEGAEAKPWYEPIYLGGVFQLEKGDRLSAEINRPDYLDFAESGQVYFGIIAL

Turning to `Cc1cccc(C(=O)O)c1`, the max response is -7.73% in [1]; -2.27% in assay [4]; 12.5% (inactive) in [5]; -3.59% (inactive) in [14]; -0.706% (inactive) in [17]. The call in assay [2], in [3] and in assay [16] was inactive. Further, the Potency result in [6], in assay [7], in assay [10], in assay [11], in [12] and in assay [15] was “inactive” in each case. For the same compound, the activation was -0.475% (inactive) in assay [8], 0.0626% (inactive) in [9] and 0.807% (inactive) in assay [13].
Turning to `O=C(O)CNC(=O)c1ccc([N+](=O)[O-])cc1`, the max response in assay [1] is 0.246%; in [4] it was -9.96%; in assay [5], 23.2% (inactive); in [14] it was -1.61% (inactive); in assay [17] it was 1.63% (inactive). Besides, the outcome in [2], in [3] and in assay [16] was inactive. The Potency result in assay [6], in assay [7], in assay [10], in assay [11], in assay [12] and in assay [18] was “inactive” throughout. In addition, the figures for the activation in assay [8], in assay [9] and in assay [13] were -1.97% (inactive), 0.89% (inactive) and 0.908% (inactive), respectively.
Consider `CC(C)N(C)C`, for which the max response in [1] was -10.9%; in assay [4] it was -0.298%; in assay [5], 11.2% (inactive); in [14] it was -5.48% (inactive); in [17], 2.26% (inactive). In addition, the result in assay [2], in [3] and in [16] was inactive. In addition, in [19], the activity change % (negative = inhibition) was -6.45% (inactive). Moreover, the Potency result in assay [7], in assay [11], in assay [12], in assay [20], in assay [15] and in assay [18] was “inactive” each time. The values for the activation in assay [8], in assay [9] and in assay [13] were -1.2% (inactive), -1.35% (inactive) and -0.41% (inactive), respectively.
As for `CC(=O)c1cc(C)oc1C`, the max response is -2.61% in assay [1]; 4.07% in assay [4]; 0.525% (inactive) in assay [5]; -8.47% (inactive) in assay [14]; 1.5% (inactive) in [17]. Further, the call in assay [2], in assay [3] and in [16] was inactive. The Potency entry in [6], in [7], in [11], in [12], in assay [15] and in assay [18] was “inactive” in each case. In addition, the activation is -2.3% (inactive) in assay [8], -0.373% (inactive) in [9] and 0.74% (inactive) in assay [13].
With `Nc1c(Cl)cc(Cl)cc1Cl`, the max response was -8.9% in assay [1]; 1.94% in assay [4]; 4.53% (inactive) in [5]; -2.57% (inactive) in assay [14]; -2.36% (inactive) in assay [17]. Moreover, the compound was called inactive in assay [2], in assay [3] and in assay [16]. In addition, the Potency result in assay [6], in assay [7], in assay [10], in assay [11], in assay [12] and in assay [18] was “inactive” each time. The activation in assay [8] was -0.29% (inactive); in assay [13], -0.694% (inactive).
Turning to `CCC(=O)/C=C/C1C(C)=CCCC1(C)C` (configuration not stated), the max response in [1] is -9.1%; in assay [4], -4%; in assay [5], 2.33% (inactive); in assay [14], 0.561% (inactive); in [17] it was 0.358% (inactive). The compound was classed as inactive in [2], in assay [3] and in assay [16]. Also, the activity change % (negative = inhibition) in [19] was -4.67% (inactive). In addition, the activation in assay [8] was -2.61% (inactive); in [13], -0.103% (inactive). In addition, the Potency result in assay [10], in [11], in [12], in assay [20], in assay [15] and in assay [18] was “inactive” in each case.
